# Experiments:
# [1] = target: T1, Inhibitor of nuclear factor kappa-B kinase subunit epsilon (Homo sapiens) (UniProt Q14164); conditions: at 1 µM;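 note: reported values are averaged percent inhibition figures against human IKKε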
# T1 sequence (whole entry): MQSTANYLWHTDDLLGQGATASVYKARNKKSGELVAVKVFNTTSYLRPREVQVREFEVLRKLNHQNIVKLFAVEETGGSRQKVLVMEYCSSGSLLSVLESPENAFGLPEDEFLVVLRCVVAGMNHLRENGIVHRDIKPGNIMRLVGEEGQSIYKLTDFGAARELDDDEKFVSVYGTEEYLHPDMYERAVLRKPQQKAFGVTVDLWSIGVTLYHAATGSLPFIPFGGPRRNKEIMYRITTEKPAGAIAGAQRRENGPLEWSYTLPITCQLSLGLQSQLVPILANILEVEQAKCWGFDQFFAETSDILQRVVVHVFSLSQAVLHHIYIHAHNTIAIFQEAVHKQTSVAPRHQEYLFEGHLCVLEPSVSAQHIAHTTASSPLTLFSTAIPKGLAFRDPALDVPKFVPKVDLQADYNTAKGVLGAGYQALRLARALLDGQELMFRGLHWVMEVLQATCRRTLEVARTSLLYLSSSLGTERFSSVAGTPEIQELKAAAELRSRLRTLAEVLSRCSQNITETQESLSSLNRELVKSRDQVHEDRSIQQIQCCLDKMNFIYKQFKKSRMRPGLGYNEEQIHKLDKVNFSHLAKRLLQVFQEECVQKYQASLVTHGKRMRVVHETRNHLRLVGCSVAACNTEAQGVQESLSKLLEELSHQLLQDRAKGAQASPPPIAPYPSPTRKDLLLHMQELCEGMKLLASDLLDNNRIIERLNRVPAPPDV
# [2] = target: T2, Serine/threonine-protein kinase Nek1 (Homo sapiens) (UniProt Q96PY6); conditions: at 0.1 µM
# T2 sequence (whole entry): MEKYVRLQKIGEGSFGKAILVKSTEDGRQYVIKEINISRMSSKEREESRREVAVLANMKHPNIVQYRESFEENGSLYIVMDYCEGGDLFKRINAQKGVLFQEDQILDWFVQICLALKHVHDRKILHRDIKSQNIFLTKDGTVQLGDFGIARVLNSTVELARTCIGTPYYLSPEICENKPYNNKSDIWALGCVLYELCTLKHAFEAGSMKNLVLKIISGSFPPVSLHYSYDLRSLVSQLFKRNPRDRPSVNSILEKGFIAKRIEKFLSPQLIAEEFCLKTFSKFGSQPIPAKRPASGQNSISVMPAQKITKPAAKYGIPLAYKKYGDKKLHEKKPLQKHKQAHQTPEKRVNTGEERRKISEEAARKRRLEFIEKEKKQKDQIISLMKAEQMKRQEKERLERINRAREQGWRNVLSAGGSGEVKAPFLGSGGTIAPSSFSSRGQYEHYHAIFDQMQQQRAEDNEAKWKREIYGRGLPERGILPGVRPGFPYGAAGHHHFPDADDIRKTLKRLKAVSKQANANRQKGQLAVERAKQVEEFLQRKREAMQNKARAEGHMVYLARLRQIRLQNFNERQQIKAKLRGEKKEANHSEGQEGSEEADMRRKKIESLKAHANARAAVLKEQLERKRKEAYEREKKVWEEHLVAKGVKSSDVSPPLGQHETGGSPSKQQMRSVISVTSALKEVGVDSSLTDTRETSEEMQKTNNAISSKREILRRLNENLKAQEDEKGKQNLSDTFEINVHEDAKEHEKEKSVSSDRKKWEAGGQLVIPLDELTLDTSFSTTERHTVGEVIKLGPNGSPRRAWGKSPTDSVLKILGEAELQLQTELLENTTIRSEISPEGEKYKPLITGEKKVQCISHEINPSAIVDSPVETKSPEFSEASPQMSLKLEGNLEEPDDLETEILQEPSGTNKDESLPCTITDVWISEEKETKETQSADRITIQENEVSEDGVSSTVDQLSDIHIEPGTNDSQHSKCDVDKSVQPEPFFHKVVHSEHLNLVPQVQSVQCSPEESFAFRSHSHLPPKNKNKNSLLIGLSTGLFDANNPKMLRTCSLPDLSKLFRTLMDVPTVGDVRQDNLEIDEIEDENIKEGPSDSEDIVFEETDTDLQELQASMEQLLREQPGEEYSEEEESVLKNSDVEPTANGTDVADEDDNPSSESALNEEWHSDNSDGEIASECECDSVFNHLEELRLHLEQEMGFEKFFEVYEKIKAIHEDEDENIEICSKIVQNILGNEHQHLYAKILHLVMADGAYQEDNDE
# [3] = target: T2, Serine/threonine-protein kinase Nek1 (Homo sapiens); conditions: at 1 µM
# [4] = target: T3, Serine/threonine-protein kinase Nek2 (Homo sapiens) (UniProt P51955); conditions: at 0.1 µM
# T3 sequence (whole entry): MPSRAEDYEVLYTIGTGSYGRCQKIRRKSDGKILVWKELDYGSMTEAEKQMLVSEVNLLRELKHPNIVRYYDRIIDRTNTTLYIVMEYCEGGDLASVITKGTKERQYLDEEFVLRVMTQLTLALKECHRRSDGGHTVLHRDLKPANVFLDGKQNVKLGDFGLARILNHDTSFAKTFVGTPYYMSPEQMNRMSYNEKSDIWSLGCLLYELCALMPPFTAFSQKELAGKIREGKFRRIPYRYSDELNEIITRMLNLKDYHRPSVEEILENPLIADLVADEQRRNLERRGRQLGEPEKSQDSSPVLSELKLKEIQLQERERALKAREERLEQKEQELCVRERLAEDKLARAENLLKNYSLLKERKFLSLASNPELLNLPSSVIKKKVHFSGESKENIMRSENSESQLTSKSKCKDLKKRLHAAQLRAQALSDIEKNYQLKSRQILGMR
# [5] = target: T3, Serine/threonine-protein kinase Nek2 (Homo sapiens); conditions: at 1 µM
# [6] = target: Serine/threonine-protein kinase Nek6 (Homo sapiens) (UniProt Q9HC98); conditions: at 0.1 µM
# Sequence of Serine/threonine-protein kinase Nek6 (Homo sapiens) (Q9HC98 whole entry): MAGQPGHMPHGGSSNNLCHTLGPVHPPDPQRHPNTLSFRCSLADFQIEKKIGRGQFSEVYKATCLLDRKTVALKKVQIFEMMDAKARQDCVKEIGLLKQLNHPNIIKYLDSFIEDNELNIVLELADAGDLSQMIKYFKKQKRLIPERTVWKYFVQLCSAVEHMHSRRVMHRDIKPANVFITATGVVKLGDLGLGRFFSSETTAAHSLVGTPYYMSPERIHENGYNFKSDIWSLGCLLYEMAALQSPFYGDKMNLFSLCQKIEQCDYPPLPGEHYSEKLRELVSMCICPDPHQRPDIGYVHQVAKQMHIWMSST
# [7] = target: Serine/threonine-protein kinase Nek6 (Homo sapiens) (UniProt Q9HC98); conditions: at 1 µM
# [8] = target: Serine/threonine-protein kinase Nek7 (Homo sapiens) (UniProt Q8TDX7); conditions: at 0.1 µM
# Sequence of Serine/threonine-protein kinase Nek7 (Homo sapiens) (Q8TDX7 whole entry, looked up): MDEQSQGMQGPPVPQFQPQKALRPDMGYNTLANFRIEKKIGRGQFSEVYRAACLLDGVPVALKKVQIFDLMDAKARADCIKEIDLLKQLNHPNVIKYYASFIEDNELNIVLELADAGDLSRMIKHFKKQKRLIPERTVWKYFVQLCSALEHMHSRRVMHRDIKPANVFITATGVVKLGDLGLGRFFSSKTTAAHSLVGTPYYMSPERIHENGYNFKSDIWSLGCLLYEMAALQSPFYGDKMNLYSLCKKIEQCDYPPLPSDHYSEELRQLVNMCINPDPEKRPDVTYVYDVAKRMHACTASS
# [9] = target: Serine/threonine-protein kinase Nek7 (Homo sapiens) (UniProt Q8TDX7); conditions: at 1 µM
# [10] = target: T4, Serine/threonine-protein kinase Nek9 (Homo sapiens) (UniProt Q8TD19); conditions: at 0.1 µM
# T4 sequence (whole entry): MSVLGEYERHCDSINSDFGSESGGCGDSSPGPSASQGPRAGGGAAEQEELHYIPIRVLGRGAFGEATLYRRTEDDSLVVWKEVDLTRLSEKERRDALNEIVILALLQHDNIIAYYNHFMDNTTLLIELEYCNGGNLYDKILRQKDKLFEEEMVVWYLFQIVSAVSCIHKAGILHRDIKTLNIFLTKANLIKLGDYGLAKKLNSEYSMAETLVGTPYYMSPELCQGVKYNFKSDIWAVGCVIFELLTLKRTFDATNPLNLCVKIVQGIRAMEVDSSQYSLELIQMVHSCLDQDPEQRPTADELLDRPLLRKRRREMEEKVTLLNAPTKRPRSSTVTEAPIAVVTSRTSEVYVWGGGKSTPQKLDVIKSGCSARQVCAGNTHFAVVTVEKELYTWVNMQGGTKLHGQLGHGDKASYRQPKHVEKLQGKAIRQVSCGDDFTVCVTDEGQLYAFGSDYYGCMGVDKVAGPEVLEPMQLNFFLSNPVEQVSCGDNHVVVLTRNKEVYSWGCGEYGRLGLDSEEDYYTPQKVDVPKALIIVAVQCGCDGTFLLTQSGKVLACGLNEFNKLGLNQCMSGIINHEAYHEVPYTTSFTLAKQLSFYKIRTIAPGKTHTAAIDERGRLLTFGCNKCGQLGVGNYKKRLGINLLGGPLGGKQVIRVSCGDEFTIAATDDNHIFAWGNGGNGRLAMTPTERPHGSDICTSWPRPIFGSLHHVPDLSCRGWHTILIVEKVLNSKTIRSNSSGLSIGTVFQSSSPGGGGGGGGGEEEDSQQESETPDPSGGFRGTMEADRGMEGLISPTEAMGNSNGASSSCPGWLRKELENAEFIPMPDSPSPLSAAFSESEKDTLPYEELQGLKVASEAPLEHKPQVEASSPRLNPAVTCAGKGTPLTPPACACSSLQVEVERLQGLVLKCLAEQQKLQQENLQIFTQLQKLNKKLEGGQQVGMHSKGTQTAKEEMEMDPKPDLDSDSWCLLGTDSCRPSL
# [11] = target: T4, Serine/threonine-protein kinase Nek9 (Homo sapiens); conditions: at 1 µM
# [12] = target: Serine/threonine-protein kinase PLK1 (Homo sapiens) (UniProt P53350); conditions: at 0.1 µM
# Sequence of Serine/threonine-protein kinase PLK1 (Homo sapiens) (P53350 whole entry): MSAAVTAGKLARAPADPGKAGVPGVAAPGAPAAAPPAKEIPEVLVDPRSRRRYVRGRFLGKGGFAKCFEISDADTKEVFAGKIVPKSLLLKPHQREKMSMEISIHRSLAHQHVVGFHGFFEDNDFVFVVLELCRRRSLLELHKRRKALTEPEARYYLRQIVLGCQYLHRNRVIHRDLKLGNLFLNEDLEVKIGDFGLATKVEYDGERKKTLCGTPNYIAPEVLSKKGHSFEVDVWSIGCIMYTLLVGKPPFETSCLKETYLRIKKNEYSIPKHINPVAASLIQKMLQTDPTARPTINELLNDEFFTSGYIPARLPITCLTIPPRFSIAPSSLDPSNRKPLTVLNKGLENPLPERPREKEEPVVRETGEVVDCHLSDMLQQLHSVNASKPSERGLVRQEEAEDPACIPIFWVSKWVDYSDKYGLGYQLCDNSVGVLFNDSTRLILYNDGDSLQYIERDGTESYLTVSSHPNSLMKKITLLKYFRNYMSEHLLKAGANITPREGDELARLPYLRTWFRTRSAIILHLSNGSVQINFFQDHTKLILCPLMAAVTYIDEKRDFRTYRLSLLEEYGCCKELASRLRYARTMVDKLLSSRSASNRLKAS
# [13] = target: Serine/threonine-protein kinase PLK1 (Homo sapiens) (UniProt P53350); conditions: at 1 µM
# [14] = target: T5, Dual specificity protein kinase TTK (Homo sapiens) (UniProt P33981); conditions: at 0.1 µM
# T5 sequence (whole entry): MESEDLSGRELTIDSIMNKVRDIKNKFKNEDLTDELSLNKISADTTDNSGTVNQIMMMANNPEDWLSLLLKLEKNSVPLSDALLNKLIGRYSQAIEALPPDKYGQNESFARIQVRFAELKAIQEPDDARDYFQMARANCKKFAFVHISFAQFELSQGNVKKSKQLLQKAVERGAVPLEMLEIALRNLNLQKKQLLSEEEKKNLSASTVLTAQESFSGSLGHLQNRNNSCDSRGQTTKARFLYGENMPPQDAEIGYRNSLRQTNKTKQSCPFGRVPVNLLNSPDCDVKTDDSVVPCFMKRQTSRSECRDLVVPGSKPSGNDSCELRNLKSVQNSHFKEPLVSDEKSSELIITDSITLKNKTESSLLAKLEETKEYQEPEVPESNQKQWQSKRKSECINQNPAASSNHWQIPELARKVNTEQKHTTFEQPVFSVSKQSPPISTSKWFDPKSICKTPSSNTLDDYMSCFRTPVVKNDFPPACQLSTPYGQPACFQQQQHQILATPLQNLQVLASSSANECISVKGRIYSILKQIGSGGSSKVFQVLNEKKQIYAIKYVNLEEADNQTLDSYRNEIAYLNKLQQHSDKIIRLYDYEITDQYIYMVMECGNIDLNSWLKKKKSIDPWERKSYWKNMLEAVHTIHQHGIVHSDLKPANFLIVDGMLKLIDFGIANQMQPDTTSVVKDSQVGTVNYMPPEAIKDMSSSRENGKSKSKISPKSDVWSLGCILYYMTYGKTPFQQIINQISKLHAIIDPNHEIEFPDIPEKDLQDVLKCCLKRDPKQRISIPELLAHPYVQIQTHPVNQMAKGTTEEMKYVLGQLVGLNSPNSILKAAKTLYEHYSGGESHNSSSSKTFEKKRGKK
# [15] = tested on: T6, Receptor-type tyrosine-protein kinase FLT3 (Homo sapiens), P36888 [D835Y]; conditions: at 1 µM
# T6 sequence (whole entry): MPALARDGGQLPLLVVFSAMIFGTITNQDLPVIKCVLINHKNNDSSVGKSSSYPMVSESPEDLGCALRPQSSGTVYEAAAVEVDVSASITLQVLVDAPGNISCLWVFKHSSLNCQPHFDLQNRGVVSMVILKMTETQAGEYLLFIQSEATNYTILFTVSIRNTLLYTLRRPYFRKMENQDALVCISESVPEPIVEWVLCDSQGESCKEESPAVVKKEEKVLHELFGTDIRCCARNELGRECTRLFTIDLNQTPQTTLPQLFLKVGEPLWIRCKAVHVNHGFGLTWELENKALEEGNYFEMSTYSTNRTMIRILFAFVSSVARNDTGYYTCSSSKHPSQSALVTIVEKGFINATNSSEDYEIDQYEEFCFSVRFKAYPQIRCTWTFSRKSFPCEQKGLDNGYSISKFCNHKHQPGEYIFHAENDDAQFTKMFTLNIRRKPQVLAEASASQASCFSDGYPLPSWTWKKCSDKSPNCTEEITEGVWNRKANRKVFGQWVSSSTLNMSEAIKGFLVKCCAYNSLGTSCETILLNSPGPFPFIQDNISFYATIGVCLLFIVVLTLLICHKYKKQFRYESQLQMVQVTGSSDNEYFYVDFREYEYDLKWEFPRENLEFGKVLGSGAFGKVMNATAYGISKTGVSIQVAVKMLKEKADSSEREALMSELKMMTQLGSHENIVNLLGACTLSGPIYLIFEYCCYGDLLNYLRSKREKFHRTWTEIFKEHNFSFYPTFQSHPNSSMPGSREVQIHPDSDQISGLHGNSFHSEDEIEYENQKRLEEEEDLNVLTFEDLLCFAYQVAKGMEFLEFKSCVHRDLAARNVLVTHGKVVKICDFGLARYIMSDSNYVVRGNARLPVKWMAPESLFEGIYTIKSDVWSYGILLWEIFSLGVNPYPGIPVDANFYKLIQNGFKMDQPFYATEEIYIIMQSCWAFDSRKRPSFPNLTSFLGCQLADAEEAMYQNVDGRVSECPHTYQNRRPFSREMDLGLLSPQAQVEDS
# [16] = target: Vascular endothelial growth factor receptor 3 (Homo sapiens) (UniProt P35916); conditions: at 0.1 µM
# Sequence of Vascular endothelial growth factor receptor 3 (Homo sapiens) (P35916 whole entry): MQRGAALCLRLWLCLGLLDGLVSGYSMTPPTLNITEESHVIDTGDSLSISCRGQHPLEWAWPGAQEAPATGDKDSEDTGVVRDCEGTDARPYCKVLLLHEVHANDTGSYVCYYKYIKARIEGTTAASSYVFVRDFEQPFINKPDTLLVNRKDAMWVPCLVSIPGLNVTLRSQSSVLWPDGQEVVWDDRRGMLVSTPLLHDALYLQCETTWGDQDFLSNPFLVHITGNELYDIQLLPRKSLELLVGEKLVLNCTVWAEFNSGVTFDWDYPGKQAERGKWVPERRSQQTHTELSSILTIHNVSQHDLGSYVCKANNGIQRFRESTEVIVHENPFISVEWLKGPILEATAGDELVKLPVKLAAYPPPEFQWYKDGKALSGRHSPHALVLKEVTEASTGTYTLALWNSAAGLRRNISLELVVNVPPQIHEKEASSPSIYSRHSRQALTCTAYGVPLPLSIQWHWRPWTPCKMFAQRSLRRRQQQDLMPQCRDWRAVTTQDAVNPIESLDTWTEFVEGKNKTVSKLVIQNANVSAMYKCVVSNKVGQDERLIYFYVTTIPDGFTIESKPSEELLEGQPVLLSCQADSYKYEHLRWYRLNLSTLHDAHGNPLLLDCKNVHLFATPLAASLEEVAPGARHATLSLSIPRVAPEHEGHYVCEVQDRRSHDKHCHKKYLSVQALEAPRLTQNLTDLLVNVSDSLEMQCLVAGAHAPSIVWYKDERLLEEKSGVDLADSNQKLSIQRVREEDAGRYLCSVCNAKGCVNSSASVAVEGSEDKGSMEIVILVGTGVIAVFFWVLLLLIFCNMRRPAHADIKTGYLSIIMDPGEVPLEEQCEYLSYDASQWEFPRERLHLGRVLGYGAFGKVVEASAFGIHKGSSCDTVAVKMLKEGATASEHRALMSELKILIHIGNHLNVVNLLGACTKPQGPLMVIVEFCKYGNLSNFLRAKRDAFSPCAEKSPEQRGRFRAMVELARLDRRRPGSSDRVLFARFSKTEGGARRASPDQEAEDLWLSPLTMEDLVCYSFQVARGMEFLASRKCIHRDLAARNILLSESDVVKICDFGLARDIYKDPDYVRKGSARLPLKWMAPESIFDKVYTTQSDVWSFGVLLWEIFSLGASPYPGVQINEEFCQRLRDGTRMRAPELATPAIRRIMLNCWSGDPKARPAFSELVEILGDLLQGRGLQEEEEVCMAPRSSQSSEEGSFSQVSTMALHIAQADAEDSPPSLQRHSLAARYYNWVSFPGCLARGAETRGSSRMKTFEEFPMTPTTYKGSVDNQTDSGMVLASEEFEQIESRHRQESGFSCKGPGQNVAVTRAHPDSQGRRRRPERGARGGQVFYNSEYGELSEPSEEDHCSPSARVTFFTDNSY
# [17] = target: Vascular endothelial growth factor receptor 3 (Homo sapiens) (UniProt P35916); conditions: at 1 µM
# [18] = target: Macrophage colony-stimulating factor 1 receptor (Homo sapiens) (UniProt P07333); conditions: at 0.1 µM
# Sequence of Macrophage colony-stimulating factor 1 receptor (Homo sapiens) (P07333 whole entry): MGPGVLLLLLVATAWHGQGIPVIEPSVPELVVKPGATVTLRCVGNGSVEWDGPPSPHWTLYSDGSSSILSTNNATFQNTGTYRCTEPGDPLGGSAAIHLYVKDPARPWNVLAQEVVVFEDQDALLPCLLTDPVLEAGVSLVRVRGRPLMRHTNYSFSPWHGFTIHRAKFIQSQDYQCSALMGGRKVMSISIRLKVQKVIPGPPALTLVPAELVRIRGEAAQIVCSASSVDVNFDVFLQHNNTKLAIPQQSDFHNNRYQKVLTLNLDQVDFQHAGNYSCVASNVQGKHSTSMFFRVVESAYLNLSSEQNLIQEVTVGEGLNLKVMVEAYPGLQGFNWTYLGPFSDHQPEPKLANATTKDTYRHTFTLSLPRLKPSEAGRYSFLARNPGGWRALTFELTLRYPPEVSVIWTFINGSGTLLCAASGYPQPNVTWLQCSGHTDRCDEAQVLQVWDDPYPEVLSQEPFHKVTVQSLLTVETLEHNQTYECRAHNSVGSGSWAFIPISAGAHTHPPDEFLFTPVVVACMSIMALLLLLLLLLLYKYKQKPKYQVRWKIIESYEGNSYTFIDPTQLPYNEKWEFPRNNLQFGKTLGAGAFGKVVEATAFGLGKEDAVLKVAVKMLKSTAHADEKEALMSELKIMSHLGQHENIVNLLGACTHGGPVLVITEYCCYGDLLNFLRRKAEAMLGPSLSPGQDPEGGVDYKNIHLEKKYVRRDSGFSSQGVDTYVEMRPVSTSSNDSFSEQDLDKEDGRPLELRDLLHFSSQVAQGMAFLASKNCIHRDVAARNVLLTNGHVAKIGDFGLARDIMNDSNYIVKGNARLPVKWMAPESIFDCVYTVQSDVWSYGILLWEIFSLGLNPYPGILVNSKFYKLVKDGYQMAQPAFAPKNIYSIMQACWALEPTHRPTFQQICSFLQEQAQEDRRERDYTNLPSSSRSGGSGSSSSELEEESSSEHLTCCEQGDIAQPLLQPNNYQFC
# [19] = target: Macrophage colony-stimulating factor 1 receptor (Homo sapiens) (UniProt P07333); conditions: at 1 µM
# [20] = target: Tyrosine-protein kinase Fyn (Homo sapiens) (UniProt P06241); conditions: at 0.1 µM
# Sequence of Tyrosine-protein kinase Fyn (Homo sapiens) (P06241 2-537 limits assumed): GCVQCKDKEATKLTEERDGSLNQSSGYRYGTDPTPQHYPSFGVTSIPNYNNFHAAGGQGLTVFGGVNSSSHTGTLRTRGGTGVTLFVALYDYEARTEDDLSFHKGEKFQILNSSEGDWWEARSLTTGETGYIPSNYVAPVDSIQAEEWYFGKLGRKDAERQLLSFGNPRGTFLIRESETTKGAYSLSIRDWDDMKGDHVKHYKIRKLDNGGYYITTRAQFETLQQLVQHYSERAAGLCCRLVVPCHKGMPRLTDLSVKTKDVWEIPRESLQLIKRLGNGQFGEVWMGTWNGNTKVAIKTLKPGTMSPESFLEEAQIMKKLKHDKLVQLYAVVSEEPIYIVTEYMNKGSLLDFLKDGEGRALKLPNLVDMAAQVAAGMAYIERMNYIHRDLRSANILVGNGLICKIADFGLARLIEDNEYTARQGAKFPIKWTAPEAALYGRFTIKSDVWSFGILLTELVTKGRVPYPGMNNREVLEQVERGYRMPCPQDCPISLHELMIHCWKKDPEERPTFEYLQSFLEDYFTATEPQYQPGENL
structure (smiles),measurement,setting,value
Cc1ccc(Nc2ccnc(Nc3cccc(C(N)=O)c3)n2)cc1O,inhibition,[1],19.4%
same,inhibition,[2],2.35%
same,inhibition,[3],3.58%
same,inhibition,[4],4%
same,inhibition,[5],2.98%
same,inhibition,[6],4.22%
same,inhibition,[7],2.69%
same,inhibition,[8],4.63%
same,inhibition,[9],4.4%
same,inhibition,[10],6.86%
same,inhibition,[11],10.2%
same,inhibition,[12],3.22%
same,inhibition,[13],6.17%
same,inhibition,[14],5.91%
same,inhibition,[15],86.1%
same,inhibition,[16],64%
same,inhibition,[17],95%
same,inhibition,[18],12.7%
same,inhibition,[19],49.9%
same,inhibition,[20],77.2%

# — ChEMBL document CHEMBL1961873, “Compounds: GSK PKIS; Assays: Nanosyn kinase panel” (2012)
